This passage reports growth results from PubChem BioAssay (NCI).

Some test systems named below: NCI-H23 lung; NCI-H226 lung; NCI-H322M lung; HOP-62 NSCLC; NCI-H460 lung; HOP-92 NSCLC; NCI-H522 lung; 786-0 renal; COLO 205 colon; DU-145 prostate; K-562 leukemia; MDA-MB-231 breast; RXF 393 renal; SF-268 CNS; SF-295 CNS; SF-539 CNS; UACC-257 melanoma; M14 melanoma; A549/ATCC NSCLC; MALME-3M melanoma.
Holding throughout (assay): NCI-60 one-dose screen, 48 h (100 = growth as untreated, 0 = no growth, -100 = all killed)
Common to all, as to conditions: 10 µM unless noted

Compounds without any hit were thinned out: in the full panel of roughly 83,000, 20% have a hit.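 Results are percent growth after 48 hours of single-concentration exposure. 100 means growth as in untreated cells, lower positive values show inhibition; negative values down to -100 show cell death.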 Unmarked numbers belong to inactive results. Activity calls are given as the source filed them. How the source made its calls: active means growth percent below 10; inactive means the rest.

Regarding `COc1cccc(NC(=O)c2sc3nc4c(cc3c2N)CN(Cc2ccccc2)CC4)c1`, the growth in the assay with NCI-H23 lung was 81.2%; with NCI-H226 lung, 57.2%; in the assay with NCI-H322M lung, 74%; with HOP-62 NSCLC, 31.4%; in the assay with NCI-H460 lung, 45.6%; with HOP-92 NSCLC, 42.1%. Moreover, the growth in the assay with NCI-H522 lung was 68%; with 786-0 renal, 37.2%; in the assay with COLO 205 colon it was 78.6%; with DU-145 prostate, 66.1%; in the assay with K-562 leukemia, 33.2%; in the assay with MDA-MB-231 breast, 62.5%. The growth was 49.3% with RXF 393 renal; 42.9% in the assay with SF-268 CNS; 49.6% in the assay on SF-295 CNS; 30.5% in the assay on SF-539 CNS; 61.2% with UACC-257 melanoma; 68.2% with M14 melanoma.

As to `COc1ccc2nc3cc(Cl)ccc3c(N3CCN(c4ccnc(N5CCOCC5)n4)CC3)c2c1`, the growth is 46.1% in the assay on NCI-H23 lung; 89.2% in the assay on NCI-H226 lung; 94.4% in the assay with NCI-H322M lung; 71.5% in the assay on HOP-62 NSCLC; 76.5% with NCI-H460 lung; 56.3% in the assay with HOP-92 NSCLC. The growth is 95.2% in the assay with A549/ATCC NSCLC; 92.8% in the assay with 786-0 renal; 31.1% in the assay with COLO 205 colon; 24.2% in the assay with DU-145 prostate; 80.3% in the assay on MALME-3M melanoma; 45.1% in the assay on MDA-MB-231 breast. Moreover, the growth is 8.55% (active) in the assay on RXF 393 renal; 45.3% with SF-268 CNS; 88.7% with SF-295 CNS; 76.9% with UACC-257 melanoma; 86.6% with M14 melanoma.

As to `O=c1[nH]c(-c2ccccn2)nc2sc3c(c12)CCCCC3`, the growth in the assay with NCI-H23 lung is 56.9%; in the assay with NCI-H226 lung it was 68.8%; in the assay with NCI-H322M lung it was 48.5%; with HOP-62 NSCLC, 37.8%; in the assay on NCI-H460 lung, 18.8%; in the assay with HOP-92 NSCLC it was 68.6%. Besides, the growth in the assay with A549/ATCC NSCLC is 31.7%; in the assay with 786-0 renal it was 60.4%; in the assay with COLO 205 colon, 28%; in the assay on DU-145 prostate, 48.8%; in the assay on K-562 leukemia, 21.4%; in the assay with MALME-3M melanoma it was 75.3%. The growth in the assay on MDA-MB-231 breast is 52.4%; in the assay with RXF 393 renal it was 70.4%; with SF-268 CNS, 47.6%; in the assay with SF-295 CNS, 33.1%; with UACC-257 melanoma it was 73.4%; in the assay with M14 melanoma, 43.3%.

As to `Cc1csc2ccc(Cl)cc12`, the growth in the assay on NCI-H23 lung is 97.8%; in the assay on NCI-H226 lung, 104%; with NCI-H322M lung it was 101%; with HOP-62 NSCLC, 96.6%; with NCI-H460 lung, 106%; in the assay with HOP-92 NSCLC it was 104%. Besides, the growth in the assay on NCI-H522 lung was 89%; in the assay with 786-0 renal it was 105%; with COLO 205 colon, 105%; with DU-145 prostate it was 110%; in the assay with K-562 leukemia, 106%; with MALME-3M melanoma, 97.7%. The growth was 97% in the assay on MDA-MB-231 breast; 108% with SF-268 CNS; 96.8% in the assay on SF-539 CNS; 102% in the assay with UACC-257 melanoma; 101% in the assay with M14 melanoma.

Take `O=C(CO[N+](=O)[O-])Nc1ccc(C(=O)/C=C/c2ccc(Cl)cc2)cc1`: the growth in the assay with NCI-H23 lung was 5.49% (active); in the assay on NCI-H226 lung it was 81.7%; with NCI-H322M lung, 71.5%; in the assay with HOP-62 NSCLC it was 94.1%; in the assay with NCI-H460 lung, 84.9%; in the assay on HOP-92 NSCLC, 66.8%. The growth in the assay with A549/ATCC NSCLC was 67.6%; with 786-0 renal it was 75%; in the assay with COLO 205 colon, 36.1%; in the assay on DU-145 prostate it was 79.9%; in the assay with MALME-3M melanoma, 79.1%; in the assay with MDA-MB-231 breast, 55%. The growth with RXF 393 renal was 72.5%; with SF-268 CNS, 44.9%; in the assay with SF-295 CNS it was 105%; in the assay on UACC-257 melanoma, 61.2%; in the assay on M14 melanoma it was 3.46% (active).

Consider `Cn1cc(-c2csc(-c3cn(C)c4ncccc34)n2)c2ccccc21`, for which the growth is 41.8% in the assay with NCI-H23 lung; 74.8% in the assay on NCI-H226 lung; 45.1% with NCI-H322M lung; 33.8% with HOP-62 NSCLC; 11.7% in the assay with NCI-H460 lung; 66.1% with HOP-92 NSCLC. Moreover, the growth in the assay on A549/ATCC NSCLC is 23.8%; in the assay with 786-0 renal it was 60%; in the assay on COLO 205 colon, -7.52% (active); in the assay with DU-145 prostate, 28%; with K-562 leukemia, 14.8%; with MALME-3M melanoma it was 48.3%. The growth in the assay with MDA-MB-231 breast was 52.2%; in the assay on RXF 393 renal, 19.9%; in the assay on SF-268 CNS, 50.6%; in the assay with SF-295 CNS, 9.79% (active); with UACC-257 melanoma it was 61.1%; in the assay with M14 melanoma it was 12.2%.

Consider `N=c1c2ccccc2nc2n1CCCCC2`, for which the growth was 102% in the assay on NCI-H23 lung; 102% in the assay with NCI-H226 lung; 112% with NCI-H322M lung; 105% with HOP-62 NSCLC; 113% in the assay on NCI-H460 lung; 133% with HOP-92 NSCLC. The growth in the assay on A549/ATCC NSCLC was 101%; in the assay with 786-0 renal, 119%; with COLO 205 colon it was 104%; in the assay with DU-145 prostate, 118%; in the assay on K-562 leukemia, 121%; with MALME-3M melanoma, 107%. Moreover, the growth in the assay with MDA-MB-231 breast was 110%; in the assay on RXF 393 renal, 110%; with SF-268 CNS, 106%; with SF-295 CNS, 109%; in the assay on UACC-257 melanoma, 110%; with M14 melanoma it was 108%.

For `O=S(=O)(Nc1ccc(F)c(Cl)c1)c1ccc(-c2cnc(C3CC3)o2)cc1`, the growth is 24.8% in the assay on NCI-H23 lung; 47.1% in the assay with NCI-H226 lung; 45.7% in the assay with NCI-H322M lung; 33.1% in the assay on HOP-62 NSCLC; 10.5% with NCI-H460 lung; 42% in the assay with HOP-92 NSCLC. Moreover, the growth in the assay with A549/ATCC NSCLC was 21.4%; in the assay on 786-0 renal it was 43.2%; in the assay with COLO 205 colon, -6.19% (active); in the assay with DU-145 prostate, 16.3%; with K-562 leukemia, 15.4%; with MALME-3M melanoma, 45%. Moreover, the growth was 36.2% in the assay on MDA-MB-231 breast; -9.55% (active) with RXF 393 renal; 52.2% in the assay with SF-268 CNS; 5.73% (active) in the assay with SF-295 CNS; -14.7% (active) in the assay on SF-539 CNS; 48.2% in the assay on UACC-257 melanoma. Further, the growth with M14 melanoma is 24.8%.

With `COc1ccc(S(=O)(=O)NCCCNc2cc(-c3c(-c4cccc(OC)c4)nc4sccn34)ccn2)cc1`, the growth in the assay on NCI-H23 lung was 59.8%; in the assay on NCI-H226 lung, 37.7%; in the assay on NCI-H322M lung, 67.6%; in the assay with HOP-62 NSCLC it was 80.6%; in the assay with NCI-H460 lung, 44.2%; with HOP-92 NSCLC it was 62.1%. The growth in the assay with 786-0 renal was 52.1%; with COLO 205 colon, 35.8%; in the assay on DU-145 prostate, 46.4%; with K-562 leukemia it was 25.6%; in the assay on MALME-3M melanoma it was 66.1%; in the assay on MDA-MB-231 breast, 46.8%. The growth with RXF 393 renal was 56%; with SF-268 CNS, 44.9%; with SF-295 CNS it was 40.5%; in the assay with SF-539 CNS, 61.9%; with UACC-257 melanoma, 53.3%; in the assay on M14 melanoma, 45%.
